The text below walks through data of PubChem BioAssay.

Assay [1] in a line: viability loss in pontine glioma line – cell-based, SU-DIPG-XXV, MIPE5.0, CellTiter-Glo, qHTS, dose response (AID 1347065; cut-off not given, nearly all actives have AC50 up to about 26 µM;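 note: cells exposed to compound for 48 hours before ATP readout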). The note with it: CellTiter-Glo ATP luminescence. On the technique in general: ATP-based viability assays read luminescence as a measure of living cells.
Assay [2] can be described thus: JHH-DIPG-1 glioma cell viability, MIPE5.0 library, CellTiter-Glo luminescence, qHTS (AID 1347067; cut-off not given, nearly all actives have AC50 up to about 26 µM;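 note: cells exposed to compound for 48 hours before readout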). The note with it: JHH-DIPG-1 glioma viability, CellTiter-Glo ATP luminescence.
Assay [3] in a line: SU-DIPG-XXV glioma cell viability, MIPE5.0 library, qHTS (AID 1347068; cut-off not given, nearly all actives have IC50 up to about 30 µM).
A short description of assay [4]: sensitizers of A549 cells to miR-34 induction, primary screen, imaging, A549 dox-inducible miR-34, nuclei and caspase counts (AID 1347080;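 active = compounds whose cell count with miR-34 switched on is under 0.7 times the count with it off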). The note with it: A549 miR-34 inducible, Hoechst nuclei count, 48 h.
A short description of assay [5]: phospholipid biosynthesis inhibitors in animal cells, primary screen, cell-based, LOPAC library, screen 4 (AID 1347384; call rule not given here). Conditions: phospholipid biosynthesis inhibition screen, at 10 µM.
The nature of assay [6]: survival rescue of mitochondrial mutant cells in low glucose, primary screen, MELAS cybrids, Rieske KO mouse fibroblasts, CellTiter-Glo (AID 1508586).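 Note: z relative to plate mean and SD of compound and empty wells.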
The target in assay [7] is NAD(+) hydrolase SARM1 (Homo sapiens) (UniProt Q6SZW1). As to the kind of experiment: SARM1 TIR NADase inhibitors, cell lysate, NAD-Glo luminescence (AID 1508614;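 active = compound whose remaining NAD level is above about 45 nM, limit read from the data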;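 note: higher remaining NAD means stronger inhibition of SARM1 NADase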). The note with it: SAM-TIR HEK293T lysate NADase, at 1 µM, stronger effect = higher value.
NAD(+) hydrolase SARM1 (Homo sapiens), sequence (Q6SZW1 whole entry, looked up, the tested form may be a part): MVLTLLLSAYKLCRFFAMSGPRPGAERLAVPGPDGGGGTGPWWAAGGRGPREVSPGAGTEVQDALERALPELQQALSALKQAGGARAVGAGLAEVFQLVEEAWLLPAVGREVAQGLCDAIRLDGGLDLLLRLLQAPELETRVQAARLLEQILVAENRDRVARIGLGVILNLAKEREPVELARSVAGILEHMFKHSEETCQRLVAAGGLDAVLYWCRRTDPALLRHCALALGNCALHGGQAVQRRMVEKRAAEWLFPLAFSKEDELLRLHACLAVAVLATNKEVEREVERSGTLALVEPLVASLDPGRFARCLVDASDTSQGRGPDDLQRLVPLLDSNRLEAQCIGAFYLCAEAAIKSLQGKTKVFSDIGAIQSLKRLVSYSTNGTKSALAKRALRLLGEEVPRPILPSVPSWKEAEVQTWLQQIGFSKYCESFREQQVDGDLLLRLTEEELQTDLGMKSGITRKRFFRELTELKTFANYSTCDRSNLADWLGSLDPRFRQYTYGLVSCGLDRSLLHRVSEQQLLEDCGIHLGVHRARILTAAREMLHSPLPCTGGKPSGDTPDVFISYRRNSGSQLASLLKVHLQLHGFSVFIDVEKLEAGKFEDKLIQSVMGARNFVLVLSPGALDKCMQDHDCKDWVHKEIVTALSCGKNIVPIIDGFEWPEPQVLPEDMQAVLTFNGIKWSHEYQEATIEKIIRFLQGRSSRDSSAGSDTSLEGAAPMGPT
In assay [8] the target is Mitogen-activated protein kinase 7 (Homo sapiens) (UniProt Q13164). The assay is described as follows: ERK5 transactivation activators in reporter cells, primary screen, cell-based, HTS (AID 1508626;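 active = luciferase signal above three times the same-plate solvent-only control wells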;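 note: luciferase driven by Gal4-ERK5 fusion binding five Gal4 sites before minimal TATA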). Conditions: HeLa Gal4-ERK5 transactivation, 18 h, at 5 µM, stronger effect = higher value.
Mitogen-activated protein kinase 7 (Homo sapiens), sequence (Q13164 whole entry, looked up, the tested form may be a part): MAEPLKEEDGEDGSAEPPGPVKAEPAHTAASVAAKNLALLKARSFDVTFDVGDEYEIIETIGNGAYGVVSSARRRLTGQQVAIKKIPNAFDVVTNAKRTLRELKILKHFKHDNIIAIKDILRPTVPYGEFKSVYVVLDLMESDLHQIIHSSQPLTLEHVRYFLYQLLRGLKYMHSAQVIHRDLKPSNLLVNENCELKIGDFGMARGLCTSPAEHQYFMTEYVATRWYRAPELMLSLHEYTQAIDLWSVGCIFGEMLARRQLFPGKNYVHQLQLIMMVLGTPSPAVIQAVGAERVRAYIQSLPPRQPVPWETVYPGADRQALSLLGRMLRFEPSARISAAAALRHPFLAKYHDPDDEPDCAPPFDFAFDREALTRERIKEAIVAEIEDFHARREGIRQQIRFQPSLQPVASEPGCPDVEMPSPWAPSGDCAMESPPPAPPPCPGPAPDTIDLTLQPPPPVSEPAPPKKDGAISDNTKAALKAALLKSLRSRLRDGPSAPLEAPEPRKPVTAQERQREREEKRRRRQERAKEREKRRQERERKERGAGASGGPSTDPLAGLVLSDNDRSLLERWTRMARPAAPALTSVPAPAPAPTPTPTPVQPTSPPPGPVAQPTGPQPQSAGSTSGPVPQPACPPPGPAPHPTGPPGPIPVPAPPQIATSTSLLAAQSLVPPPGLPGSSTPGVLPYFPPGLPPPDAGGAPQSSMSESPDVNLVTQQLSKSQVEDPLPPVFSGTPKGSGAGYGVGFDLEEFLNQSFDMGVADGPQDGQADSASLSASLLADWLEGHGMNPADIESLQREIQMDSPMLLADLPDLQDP
Assay [9] can be described thus: viability rescue of complex I mutant cybrids, primary screen, cell-based, galactose medium, ATP luminescence (AID 1645843;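 active = z-score of at least 1.8 in each of two replicates, scored against plate mean and spread of sample wells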;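 note: positive z means more ATP and so rescue of galactose-driven cybrid death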). Conditions: complex I mutant cybrid cells, 72 h, stronger effect = higher value.
Assay [10] in a line: SU-DIPG-VI glioma cell viability, MIPE4.0 library, CellTiter-Glo luminescence, qHTS (AID 1347066; cut-off not given, nearly all actives have AC50 up to about 30 µM;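 note: cells exposed to compound for 48 hours before readout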). Conditions: CellTiter-Glo ATP luminescence.
Assay [11] is described as follows: inhibitors of Cryptococcus chitosan production, flow cytometry, Cibacron Brilliant Red staining (AID 1347148; call rule not given here;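 note: compound exposure lasted three days at 37 degrees C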). The note with it: Cryptococcus neoformans chitosan, stronger effect = lower value; at 10 µM unless noted.
The mark [12] stands for this setting: stronger effect = lower value, cell number ratio, induced over uninduced.
Setting [13] is: measured here: relative caspase fold change +Dox/-Dox.
Where [14] appears, read: measured here: total cells with miR-34 induction, stronger effect = lower value.
Where [15] appears, read: measured here: total cells without miR-34 induction.
Where [16] appears, read: MELAS cybrid survival, CellTiter-Glo 48 h, stronger effect = higher value.
The mark [17] stands for this setting: Rieske KO mouse fibroblast survival, CellTiter-Glo 72 h.

Where “and” joins values, the source holds several entries; their conditions need not be identical. Identical values can stand only once. Inconclusive results are not listed. Calls of active or inactive are those of the source.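 Rule for the calls, unless noted: active = mean z-score across replicates of 1.96 or higher in either the MELAS or the Rieske mutant cell line; inactive = the rest.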

Regarding `CCCN(CCC)C(=O)C(CCC(=O)O)NC(=O)c1ccccc1` (centres undefined), the molecule was called inactive in assay [1], in assay [2], in assay [3] and in assay [5]. Also, the fold change was 1.06 (inactive) and 0.936 (inactive) and 0.845 (inactive) in assay [4] (setting [12]); 0.941 and 0.892 and 4.08 in assay [4] (setting [13]). For the same molecule, the cell count was 10500 and 8340 and 11300 in assay [4] (setting [14]); 9940 and 8900 and 13400 in assay [4] (setting [15]). The results for the z-score in assay [6] (setting [16]), in [6] (setting [17]) and in assay [9] were -1.04 (inactive), -0.386 and 0.665 (inactive), respectively. Moreover, in assay [7], the remaining NAD is 10 nM (inactive). Besides, the luciferase signal in [8] is 108 AU (inactive).
With `O=C(NCCO[N+](=O)[O-])c1cccnc1`, the outcome in assay [1], in [10] and in assay [3] was inactive. The z-score in [6] (setting [16]) is -0.335 (inactive) and 0.466 (inactive) and -0.214 (inactive); in assay [6] (setting [17]), -0.979 and 0.348 and 0.117; in [9], 0.795 (inactive) and 0.02 (inactive) and 0.605 (inactive). Moreover, the remaining NAD in assay [7] was 10 nM (inactive).
In the case of `Cn1c(NCCN(CCO)CCCc2ccc([N+](=O)[O-])cc2)cc(=O)n(C)c1=O`, the molecule was classed as inactive in [1], in assay [2] and in assay [3]. For the same molecule, the fold change in assay [4] (setting [12]) is 0.987 (inactive) and 0.875 (inactive); in assay [4] (setting [13]), 1.91 and 1.23. In addition, the cell count in assay [4] (setting [14]) was 8810 and 9410; in [4] (setting [15]) it was 8920 and 10800. Besides, the z-score in assay [6] (setting [16]) was 0.423 (inactive) and 0.101 (inactive); in assay [6] (setting [17]), 0.302 and -0.676; in assay [9], 0.115 (inactive) and 0.85 (inactive).
Take `Cc1[nH]c(=O)c(C#N)cc1-c1ccncc1`: the molecule was classed as inactive in [1], in [2], in [3] and in assay [5]. Besides, the fold fluorescence in assay [11] was 6.33 [at 236.7 µM] (inactive). In addition, the z-score in assay [6] (setting [16]) was -0.327 (inactive) and 0.548 (inactive) and 0.108 (inactive); in [6] (setting [17]) it was 0.87 and -0.397 and -0.212; in assay [9] it was 0.46 (inactive) and 0.67 (inactive) and 0.525 (inactive). The remaining NAD in assay [7] is 10 nM (inactive).
Take `CCN1CCN(C(=O)N[C@@H](C(=O)N[C@@H]2C(=O)N3C(C(=O)O)=C(CSc4nnnn4C)CS[C@H]23)c2ccc(O)cc2)C(=O)C1=O`: the result in assay [1], in assay [2] and in [3] was inactive. The fold change in assay [4] (setting [12]) is 0.863 (inactive) and 0.844 (inactive); in assay [4] (setting [13]) it was 1.41 and 1.35. The cell count in assay [4] (setting [14]) was 7800 and 9270; in assay [4] (setting [15]), 9050 and 11000. For the same molecule, the z-score in [6] (setting [16]) was -0.583 (inactive) and -0.0634 (inactive); in [6] (setting [17]) it was -0.0146 and -0.684; in assay [9], -0.045 (inactive). Also, in assay [7], the remaining NAD was 10 nM (inactive). The luciferase signal in assay [8] was 88 AU (inactive).
Regarding `Cn1c(=O)c2c(ncn2C)n(C)c1=O`, the result in assay [1], in assay [10], in [2] and in assay [5] was inactive. The fold change in assay [4] (setting [12]) is 0.965 (inactive) and 0.863 (inactive); in assay [4] (setting [13]), 1.02 and 1.01. For the same molecule, the cell count in assay [4] (setting [14]) is 9770 and 10600; in [4] (setting [15]), 10100 and 12300. Also, the values for the z-score in assay [6] (setting [16]), in [6] (setting [17]) and in assay [9] were 0.603 (inactive), -0.496 and 0.3 (inactive), respectively. In addition, the remaining NAD in assay [7] is 10 nM (inactive). Moreover, the luciferase signal in assay [8] is 32 AU (inactive).
For `CCOc1cc(N)c(Cl)cc1C(=O)NCC1CN(Cc2ccc(F)cc2)CCO1` (centres undefined), the outcome in assay [1], in [10] and in assay [3] was inactive. The fold change in assay [4] (setting [12]) was 0.847 (inactive) and 0.952 (inactive); in assay [4] (setting [13]), 1.51 and 0.602. In addition, the cell count was 7930 and 7020 in assay [4] (setting [14]); 9370 and 7370 in assay [4] (setting [15]). For the same molecule, the z-score in [6] (setting [16]) is -0.303 (inactive); in [6] (setting [17]), -0.205; in assay [9] it was 0.725 (inactive).
